# The list is not random: actives were taken first. Their share in the collection is about 7.4%.
# Luc counter = Kinase-Glo luciferase inhibition (counter-screen) | Q27757 | Kinase-Glo luciferase, ATP luminescence, 8 min | Potency, µM (highest dose often 38.3 µM), inactives show at the top dose activity change, negative = inhibition, actives largely listed as inhibitors | 0.28% of 200,000 active | AID 1379; further: on the % scale 0 is the no-effect control and ±100 the full control effect; nearly all actives have a fitted effect of over 60% in size
#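 Substrate mix (final 50 mM imidazole pH 7.2, 50 mM KCl, 7 mM MgCl2, 10 uM ATP, 0.01% Tween 20, 0.05% BSA) plus pin-tool compound, then Kinase-Glo detection mix; 8 min ambient, luminescence read.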
# ELG1 genotoxic = induces genotoxicity in HEK293T cells with luciferase-tagged ELG1 | HEK293T ELG1-luciferase reporter, luminescence, 16 h | AID 504466 | Potency, µM (titrated, usually from 46 µM), for inactives: at the top dose activity change, positive = activation, actives largely listed as activators | 1.3% of 330,000 active; further: % of control where 0% means no effect; nearly all actives have a fitted effect of over 60% in size
#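 16 hr compound incubation (37 °C, 5% CO2) of HEK293T cells carrying luciferase-tagged ELG1; luciferase then measured by ONE-Glo luminescence after 30 min at RT.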
# Rab9 promoter act = activates the Rab9 promoter | Huh7 Rab9 promoter-luciferase reporter, luminescence, 24 h | Potency, µM (series often up to 9.22 µM), for the others: at the highest dose activation, negative = inhibition, most hits filed as activators | 2.8% of 320,000 active | AID 485297; further: % of control where 0% means no effect; nearly all actives have a fitted effect of over 60% in size
#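 Luminescence read-out: Huh7 cells stably expressing Rab9-luciferase, treated 24 h with compound at 37 °C, then lysed with luciferase reagent for 10 min at ambient before reading.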
# NPC1 prom act = NPC1 promoter activation; 2.4% of 320,000 active; Huh7 NPC1 promoter luciferase reporter, 24 h; AID 485313; Potency, µM (titrated, usually from 9.22 µM), for the others: at the top dose activation, hits mostly activators; further: % of control where 0% means no effect; nearly all actives have a fitted effect of over 60% in size
#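 Stable NPC1-promoter luciferase Huh7 line; cpd (DMSO) 24 h, 37 °C, 5% CO2; Amplite luciferase reagent 10 min RT; luminescence readout. qHTS format.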
# FLuc modulator = inhibits or activates purified firefly luciferase, miR-21 counter-screen | P08659 | 6.9% of 360,000 active | Potency, µM (doses to about 57.5 µM), for the others: at the top dose activity change, negative = inhibition, usual class: inhibitors | AID 588342 | purified FLuc, Km substrates, luminescence inhibition;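 further: plate controls were vehicle for no effect and reference inhibitor for full effect; nearly all actives have a fitted effect of over 55% in size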
# Target sequence (P08659 whole entry, looked up): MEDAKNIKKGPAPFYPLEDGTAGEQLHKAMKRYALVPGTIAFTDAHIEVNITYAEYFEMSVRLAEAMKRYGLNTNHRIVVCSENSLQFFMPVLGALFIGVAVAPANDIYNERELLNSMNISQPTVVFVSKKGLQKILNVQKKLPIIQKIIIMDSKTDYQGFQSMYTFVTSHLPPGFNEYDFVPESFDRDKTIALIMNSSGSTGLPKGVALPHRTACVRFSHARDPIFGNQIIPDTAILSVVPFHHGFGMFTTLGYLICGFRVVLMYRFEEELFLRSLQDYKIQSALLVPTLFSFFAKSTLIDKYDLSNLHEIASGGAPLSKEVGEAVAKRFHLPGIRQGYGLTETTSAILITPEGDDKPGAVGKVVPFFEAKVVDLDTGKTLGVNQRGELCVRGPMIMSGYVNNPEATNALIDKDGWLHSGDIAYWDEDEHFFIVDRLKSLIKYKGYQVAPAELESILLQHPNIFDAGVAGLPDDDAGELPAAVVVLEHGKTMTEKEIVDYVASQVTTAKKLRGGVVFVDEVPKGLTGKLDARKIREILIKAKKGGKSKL
#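 Biochemical qHTS of compounds, final roughly 60 µM downward over six points, against 10 nM purified firefly luciferase using Km concentrations of substrates (10 uM D-luciferin, 10 uM ATP) in Tris acetate pH 7.5 buffer; luminescence output.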
# SMN2 splice up = SMN2 splice variant enhancement | HEK293 SMN2-luciferase splicing reporter, luminescence, 30-36 h | Potency, µM (doses to about 46.1 µM), without a hit: top-dose activity change, positive = activation, hits mostly activators | 2.8% of 210,000 active | AID 1458; further: % of control where 0% means no effect; nearly all actives have a fitted effect of over 55% in size
#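 HEK293 cells carry an SMN2 […]–luciferase reporter in which exon 7 inclusion puts luciferase in frame. Cells were plated 10-12 h before compound addition, then incubated 30-36 h at 37C. ONE-Glo luminescence was read; sodium butyrate at 4.5 mM final served as control.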
# Starred values were filed as active, the others as inactive; ? = inconclusive; . = no result shown. The call rests on the fitted dose curve; in most records, active means well fitted curve in the direction sought with a large enough effect; inconclusive means small, poorly fitted or top-dose-only effect, or another doubt; inactive means no such curve, though single readings can be large; an effect the other way counts as inactive or inconclusive. Potency means the concentration at half of the fitted maximal effect.
SMILES,Luc counter,ELG1 genotoxic,Rab9 promoter act,NPC1 prom act,FLuc modulator,SMN2 splice up
Cc1ccccc1C(=O)O/N=C(\N)c1ccncc1,-22%,?,3.2µM*,?,4.3µM*,.
COc1ccc(OC)c(NC(=O)Nc2ccc(Cl)cc2)c1,-3%,-2%,7%,1%,19µM*,-5%
N#Cc1ccccc1OCC(O)CNCCNC(=O)Nc1ccccc1 (configuration not stated),.,.,.,.,.,-8%
CC(C)(C)OC(=O)N/N=C/c1c[nH]c2ccccc12,-11%,15%,25%,22%,9.5µM*,.
O=C(Nc1ccc2c(c1)OCO2)c1nn(-c2ccccc2)c(=O)c2ccccc12,-2%,-13%,-5%,-2%,1%,-25%
CCCC[C@H]1C[C@@H]1[C@@H]1N(P(=O)(c2ccccc2)c2ccccc2)C[C@@](O)(c2ccccc2)CC12CC2,-4%,.,.,.,.,-38%
O=C(Oc1ccc(-c2cnc3ccccc3n2)cc1)c1cc([N+](=O)[O-])ccc1Cl,-2%,?,9%,4µM*,?,?
CCOc1ccc2nc(N)sc2c1,.,.,.,.,.,29%
O=C(OCC(=O)N1CCOCC1)c1ccccc1OCc1ccccc1,.,1%,-4%,-1%,24µM*,.
O=C(c1ccco1)N1CCC2(CCN(Cc3ccncc3)CC2)CC1,-4%,.,.,.,.,-3%
CCOC(=O)c1[nH]c(C)c(C(=O)Nc2ccc(C)cc2C)c1C,-1%,6%,-23%,-32%,2%,?
CC(C)n1cnc2cc(NCc3nc4ccccc4n3C)ccc21,?,15µM*,1.1µM*,1.3µM*,4.8µM*,2.8µM*
COc1ccc(C(=O)NNC(=S)Nc2ccccc2)cc1,-6%,?,0.56µM*,2.5µM*,11µM*,11µM*
CC(C)c1ccc(NC(=O)c2cc3c(=O)[nH]c4ccccc4c3n2C)cc1,.,.,.,.,2%,-1%
CCn1nnnc1SCC(=O)Nc1ccc(OC)cc1,2%,9%,5%,7%,-3%,26%
O=C(N/N=C/c1ccc2nccnc2c1)c1ccccc1O,.,3%,?,?,0.27µM*,.
COc1ccc(NC(=O)Cn2c(=O)n(CCc3ccccc3)c(=O)c3sc4ccccc4c32)cc1,.,.,.,.,-1%,14%
COc1ccc(C2CC(c3ccccc3)=NN2c2ccc(Cl)c(C(=O)O)c2)cc1 (configuration not stated),1%,6%,0%,0%,21µM*,.
Cc1ccccc1NC(=O)COC(=O)C1C2CC3OC(=O)C1C3C2 (configuration not stated),.,-2%,4%,-6%,-10%,.
Cc1cccc(NC(=O)c2ccc(-n3c(C)nnc3C)cc2)c1,.,.,.,.,-2%,.

# Screening results: PubChem BioAssay, National Center for Advancing Translational Sciences (NCATS)
